VACV mCherry inh: qHTS for Stage-Specific Inhibitors of Vaccinia Orthopoxvirus: mCherry Reporter Primary qHTS | Vaccinia virus mCherry reporter infection, fluorescence | Potency, µM (doses to about 36.5 µM), without a hit: at the top dose activity change, negative = inhibition, actives largely listed as inhibitors | 310,000 compounds, 0.63% hits | AID 720579, 2013; calls by dose curve; tested in A549 cells; note: nearly all actives have a fitted effect of over 35% in size
Vaccinia Venus: qHTS for Stage-Specific Inhibitors of Vaccinia Orthopoxvirus: Venus Reporter Primary qHTS; Potency, µM (highest dose often 36.5 µM), for the others: top-dose activity change, negative = inhibition, actives largely listed as inhibitors; Vaccinia virus Venus reporter expression, fluorescence; AID 720580, 2013; 330,000 compounds, 0.46% hits; calls by dose curve; tested in A549 cells; note: nearly all actives have a fitted effect of over 30% in size
HCV inhibitor: qHTS Assay for Inhibitors of Hepatitis C Virus (HCV); Huh7.5.1 HCVcc-Cre infection, luciferase reporter, 44 h; Potency, µM (top dose mostly 41.8 µM), inactives show at the top dose activity change, negative = inhibition, actives largely listed as inhibitors; 340,000 compounds, 3.4% hits; AID 651820, 2012; active = well fitted inhibition curve with a large enough effect; inconclusive = small, poorly fitted or top-dose-only effect, or another doubt; inactive = no such curve, though single readings can be large or run the other way
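Whole-lifecycle infectious HCVcc-Cre system; cells 1,000/well, compound then virus (~0.5 moi) added 4 h after plating, 44 h culture. Luciferase read 15 sec following 15 min substrate incubation, room temp.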
Starred values were filed as active, the others as inactive; [ ] = dose if it differs, or a comment. This is a sample that favours compounds with a hit; in the whole collection about 3.3% have one here. % is set by controls: 0 for no effect and ±100 for the full control effect; potency is the fitted concentration of half-maximal effect.

Cc1cccc2sc(NC(=O)C3CC3)nc12 was read as VACV mCherry inh -10%, Vaccinia Venus -4% and HCV inhibitor -22%.
`Cc1cc(C)c2c(c1)-c1c(ssc1=S)C(C)(C)N2C(=O)CSc1nncn1C` gave Vaccinia Venus inconclusive and HCV inhibitor 13µM*.
For Nc1ccc2nc(-c3ccccc3)c(-c3ccccc3)nc2c1 the results were VACV mCherry inh inconclusive, Vaccinia Venus 12% and HCV inhibitor 13%.
O=C(O)CSCC(=O)N1CCN(c2ccnc3cc(Cl)ccc23)CC1 was read as HCV inhibitor -10%.
CCn1nnc(-c2ccccc2NC(=O)c2cnccn2)n1 was read as VACV mCherry inh -9%[1.46 µM], Vaccinia Venus -19% and HCV inhibitor 11µM*.
O=C(/C=C/c1ccc(F)cc1)c1ccccc1Br was read as VACV mCherry inh inconclusive, Vaccinia Venus 28µM* and HCV inhibitor inconclusive.
`CCn1c(SCC(=O)Nc2ccc3c(c2)oc2ccccc23)nnc1-c1ccc(N)cc1` gave HCV inhibitor 11µM*.
`COc1ccc(-c2oc3ccccc3c2C#CC(C)(C)O)cc1` gave VACV mCherry inh inconclusive, Vaccinia Venus -29% and HCV inhibitor 7.9µM*.
`COc1ccc(-c2c(C#CC(C)(C)O)c3ccccc3n2C)cc1` gave VACV mCherry inh -2%, Vaccinia Venus -19% and HCV inhibitor inconclusive.
For OC(CN1CCCCC1)c1ccccc1 (stereo not drawn) the results were VACV mCherry inh -11% and Vaccinia Venus -3%.
O=C(NCc1ccco1)c1ccc(-c2cccc(Cl)c2)o1 was read as VACV mCherry inh -16%, Vaccinia Venus -3% and HCV inhibitor 18%.
Screening CC1CC(C)C(=NNC(N)=O)C(C(O)CC2CCC(=O)NC2=O)C1 (stereo not drawn) returned VACV mCherry inh inconclusive, Vaccinia Venus 7.9µM* and HCV inhibitor 10µM*.
For Cc1ccccc1-c1nc(C(=O)NCC2CCCO2)cc2c1[nH]c1ccccc12 (stereo not drawn) the results were VACV mCherry inh inconclusive, Vaccinia Venus -21% and HCV inhibitor inconclusive.
`CCOc1ccc(CC(=O)NC2CC(=O)N(c3cccc(F)c3)C2)cc1` (stereo not drawn) gave VACV mCherry inh -8% and Vaccinia Venus -8%.
CC(C)c1ccc(N=C(N)N=C(N)N)cc1 was read as VACV mCherry inh -8%, Vaccinia Venus -15% and HCV inhibitor inconclusive.
`CCOc1cc(N2CCOCC2)c(OCC)cc1NC(=O)CSc1nnc(N)s1` gave VACV mCherry inh -13%, Vaccinia Venus 10% and HCV inhibitor -12%.
For O=C1c2ccccc2-c2nccnc21 the results were HCV inhibitor 25%.
Screening Cc1onc(-c2c(F)cccc2Cl)c1C(=O)OCC(=O)NCc1ccccc1 returned VACV mCherry inh -9%, Vaccinia Venus -7% and HCV inhibitor 5%.
`CN1CCN(S(=O)(=O)c2ccc(Cl)s2)CC1` gave VACV mCherry inh 0%, Vaccinia Venus -5% and HCV inhibitor 21%.
Fc1ccc(CN2CCN(c3ccc(Cl)cc3)CC2)cc1 was read as VACV mCherry inh inactive, Vaccinia Venus -14% and HCV inhibitor -8%.
Screening CN(CC1CCCO1)S(=O)(=O)c1ccc(C(=O)Nc2nc(-c3ccccn3)cs2)cc1 (stereo not drawn) returned VACV mCherry inh inconclusive, Vaccinia Venus inconclusive and HCV inhibitor 4.5µM*.
For Cc1ccc(S(=O)(=O)N2c3ccccc3CC2C)cc1 (stereo not drawn) the results were VACV mCherry inh -29%, Vaccinia Venus inconclusive and HCV inhibitor -29%.
For Cc1ccc(C)c(-c2cc(C(=O)NCc3cccs3)c3ccccc3n2)c1 the results were HCV inhibitor 13µM*.
For CCCCN(C)C(=O)C1CCC(Cn2c(=O)[nH]c3ccsc3c2=O)CC1 (stereo not drawn) the results were VACV mCherry inh -15% and Vaccinia Venus 1%.
Screening CCC1Oc2ccc(C)cc2N(CC(=O)NCCN2CCOCC2)C1=O (stereo not drawn) returned VACV mCherry inh -29%, Vaccinia Venus -4% and HCV inhibitor 24%.
Screening C[C@H]1[C@H]2CC[C@H]3[C@@H]4CC=C5C[C@@H](N(C)C)CC[C@]5(C)[C@H]4CC[C@]23CN1C returned VACV mCherry inh -1% and Vaccinia Venus -11%.
C=CC(=O)N1C/C(=C/c2ccccc2)C(=O)/C(=C\c2ccccc2)C1 was read as VACV mCherry inh inconclusive, Vaccinia Venus 8.9µM* and HCV inhibitor 6.3µM*.
COc1cc(CNCCCN2CCOCC2)cc(Br)c1OCc1ccc(Cl)cc1 was read as HCV inhibitor 1.8µM*.
`CC(=NNc1nc2ccccc2s1)c1ccncn1` gave VACV mCherry inh 2.8µM*, Vaccinia Venus inconclusive and HCV inhibitor inconclusive.
CCC(CC)C(=O)c1c[nH]c(C(=O)NCc2ccc(F)cc2)c1 was read as HCV inhibitor 3%.
`CC(C)(C)C(=O)OCCNc1nc(-c2cccs2)nc2ccccc12` gave VACV mCherry inh -24% and Vaccinia Venus -22%.
O=C(O)CCCCCNc1nc(-c2ccccc2)nc2ccccc12 was read as HCV inhibitor -2%.
For O=C(Nc1ccc(O)cc1)c1ccccc1OCc1ccccc1 the results were HCV inhibitor 14µM*.
`COc1ccc2c(c1)CCc1c(C(=O)Nc3c(C)nn(Cc4ccccc4)c3C)noc1-2` gave VACV mCherry inh inconclusive, Vaccinia Venus inconclusive and HCV inhibitor 8.9µM*.
CCn1c(=O)c2cc(C(=O)NCCOC)sc2c2ccccc21 was read as VACV mCherry inh -3%, Vaccinia Venus -18% and HCV inhibitor 10µM*.
CC(C)=CCC[C@](C)(O)C1CC[C@]2(C)C1C(O)CC1[C@@]3(C)CCC(O)C(C)(C)C3C(O[C@@H]3OC(CO)C(O)C(O)C3O[C@@H]3OC(C)C(O)C(O)C3O)C[C@]12C (stereo partly drawn) was read as VACV mCherry inh -2%, Vaccinia Venus -8% and HCV inhibitor inconclusive.
Screening O=C(Nc1ccc(F)cc1)Nc1ccc(N2CCCC2)c(S(=O)(=O)Nc2ccccc2Cl)c1 returned VACV mCherry inh 11µM*, Vaccinia Venus 11µM* and HCV inhibitor 6.3µM*.
`Cn1c(NC(=O)C[n+]2cc(-c3ccc(Cl)cc3)n3c2CCC3)cc(=O)n(C)c1=O` gave VACV mCherry inh inactive, Vaccinia Venus -22% and HCV inhibitor 6%.
Cc1noc(C)c1COc1ccc(C(=O)NNC(=O)c2ccccc2O)cc1 was read as VACV mCherry inh 3.5µM*, Vaccinia Venus inconclusive and HCV inhibitor -4%.
For COc1ccc(OCC(=O)NC(Cc2c[nH]c3ccccc23)C(=O)O)cc1 (stereo not drawn) the results were VACV mCherry inh -6% and Vaccinia Venus 0%.
O=C(N/N=C(\c1ccccc1)c1cccnc1)c1ccc(O)cc1 was read as VACV mCherry inh inactive, Vaccinia Venus -17% and HCV inhibitor 3%.
